Measurements reported in PubChem BioAssay (NCATS).
Results filed as inconclusive are left out. The source made the active and inactive calls. Calls come from the whole dose curve.

These compounds were tested against Cytochrome P450 1A2 (Homo sapiens) (UniProt P05177) (assay: p450-cyp1a2 (AID 410;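 for activity change, negative = inhibition: -100% = full effect of reference inhibitor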)). Conditions: recombinant CYP1A2, luciferin-ME demethylation, luminescence; series mostly up to 57 µM; activity change, negative = inhibition: at the top concentration.
Outline: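 O-Demethylation of luciferin 6' methyl ether by human CYP1A2 is monitored as luciferase luminescence. Substrate sits at Km (100uM); enzyme is 20nM. Values are scaled to 57 uM furafylline as maximal inhibition.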
Potency is the fitted concentration of half-maximal effect.

Chain of Cytochrome P450 1A2 (Homo sapiens) (P05177 whole entry, looked up): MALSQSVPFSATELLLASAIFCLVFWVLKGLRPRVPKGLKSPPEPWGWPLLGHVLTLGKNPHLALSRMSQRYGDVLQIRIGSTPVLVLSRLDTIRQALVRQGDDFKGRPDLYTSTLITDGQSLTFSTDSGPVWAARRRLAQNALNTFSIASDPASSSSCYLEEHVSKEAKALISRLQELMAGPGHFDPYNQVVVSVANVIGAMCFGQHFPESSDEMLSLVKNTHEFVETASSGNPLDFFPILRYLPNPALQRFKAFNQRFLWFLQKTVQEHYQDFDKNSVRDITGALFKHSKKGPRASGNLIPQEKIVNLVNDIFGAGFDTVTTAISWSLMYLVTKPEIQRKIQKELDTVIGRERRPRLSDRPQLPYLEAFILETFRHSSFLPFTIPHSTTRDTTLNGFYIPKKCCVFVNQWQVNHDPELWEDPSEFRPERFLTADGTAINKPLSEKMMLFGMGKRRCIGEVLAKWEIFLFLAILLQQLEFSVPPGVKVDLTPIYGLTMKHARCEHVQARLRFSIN

Row | SMILES | Potency | activity change, negative = inhibition
1 | CCC/C=C(\CCC)C(NC(=O)c1cccs1)c1ccc(C(=O)OC)cc1 (stereo not given) | 5.01 µM (active) | 
2 | C[C@@H](C(=O)O)[C@H]1C[C@]1(C)[C@H](NC(=O)OCc1ccccc1)c1ccccc1 |  | -16% (inactive)
3 | COc1ccc2nc3c(cc2c1)Cc1ccccc1-3 | 0.251 µM (active) | 
4 | c1ccc2c(c1)Cc1cc3cc4c(cc3nc1-2)OCO4 | 0.501 µM (active) | 
5 | C[C@@H](C(=O)Nc1ccc2ccccc2c1)[C@H]1C[C@]1(C)[C@H](NP(=O)(c1ccccc1)c1ccccc1)c1ccccc1 | 10 µM (active) | 
6 | CCC/C=C(\CCC)C(NS(=O)(=O)c1cccc2cccnc12)c1ccc(-c2ccccc2)cc1 (stereo not given) | 0.794 µM (active) | 
7 | CC(C)C[C@@H](CC(=O)N[C@@H](CCC(=O)O)CC(=O)O)NC(=O)[C@@H]1CCCC[C@H]1NC(=O)C[C@H](CCCN)NC(=O)C[C@H](CO)NC(=O)[C@@H]1CNCC[C@H]1N |  | -18.4% (inactive)
8 | CCCCCCN(C(=O)CCCCCN1C(=O)NC(c2ccc(-c3ccccc3)cc2)C(C(=O)OCc2ccccc2)=C1C)C(C(=O)NCCCC)c1ccc(OCC(=O)OC)c(C(=O)OC)c1 (stereo not given) | 12.6 µM (active) | 
9 | C[C@@H](C(=O)NCc1ccc(S(C)(=O)=O)cc1)[C@@H]1C[C@@]1(C)[C@@H](NC(=O)OCc1ccccc1)c1ccccc1 | 15.8 µM (active) | 
10 | CCC[C@@H]1C[C@@]1(CCC)C(NC(=O)c1ccco1)c1ccc(Cl)cc1 (stereo not given in full) | 25.1 µM (active) | 
11 | CCCC[C@@H]1C[C@H]1C(NC(=O)c1cccs1)c1ccc(C(F)(F)F)cc1 (stereo not given in full) | 2 µM (active) | 
12 | CCCCCC1=C2CNC(CC(C)C)(C(=O)OC)C=C2C(C)C1=O (stereo not given) | 25.1 µM (active) | 
13 | COC(=O)[C@@]1(Cc2ccc(OC)cc2)[C@H]2c3cc(C(=O)N4CCCC4)n(Cc4cc(F)cc5c4OCOC5)c3C[C@H]2CN1C(=O)c1ccccc1 |  | -16.7% (inactive)
14 | CC(C)C[C@@H](CC(=O)N[C@H](CC(=O)N[C@@H]1CCCC[C@H]1C(=O)N[C@H](CC(=O)N[C@@H](CCC(=O)O)CC(=O)O)CC(C)C)C(C)C)NC(=O)[C@@H]1CCCC[C@H]1N |  | -1% (inactive)
15 | COC(=O)[C@H]1C[C@@H]1[C@H](NC(=O)c1ccccc1)c1ccccc1 | 15.8 µM (active) | 
16 | CCC/C=C(\CCC)C(NS(=O)(=O)c1ccc(C(F)(F)F)cc1)c1ccc(-c2ccccc2)cc1 (stereo not given) |  | -18% (inactive)
17 | COC(=O)[C@@H]1C[C@H]1[C@@H](NC(=O)c1ccccc1)c1ccccc1 | 5.01 µM (active) | 
18 | O=C(NCc1cc(F)cc2c1OCCO2)[C@H]1C[C@@H]1[C@H](NP(=O)(c1ccccc1)c1ccccc1)c1ccccc1 | 15.8 µM (active) | 
19 | C[C@@H](C(=O)Nc1ccc2ccccc2c1)[C@@H]1C[C@@]1(C)[C@@H](NC(=O)c1cnccn1)c1ccccc1 | 12.6 µM (active) | 
20 | S=C(Nc1ccccc1)Nc1ccccc1C#Cc1ccccc1 | 0.501 µM (active) | 

Row | SMILES | Potency | activity change, negative = inhibition
21 | OC1c2ccccc2-c2nc3ccccc3cc21 (stereo not given) | 0.126 µM (active) | 
22 | CCC[C@@H]1C[C@@]1(CCC)C(NS(=O)(=O)c1cccc2cccnc12)c1ccc(Cl)cc1 (stereo not given in full) |  | -12.8% (inactive)
23 | CC[C@H]1C2=C3C(CC[C@H]4C(OC)OC[C@](C)([C@@H]34)N(C(=O)OC(C)(C)C)C2)C(CO)C1CO (stereo not given in full) | 12.6 µM (active) | 
24 | COC(=O)[C@H]1C[C@@H]1[C@H](NC(=O)OCc1ccccc1)c1ccccc1 | 0.126 µM (active) | 
25 | c1ccc2c(c1)Cc1cc3ccccc3nc1-2 | 0.1 µM (active) | 
26 | CCCCCC1=C2CNC(Cc3ccccc3)(C(=O)OC)C=C2C(C)C1=O (stereo not given) | 15.8 µM (active) | 
27 | COC(=O)[C@@]1(Cc2ccc(F)cc2)[C@H]2c3cc(C(=O)N4CCCC4)n(Cc4cccc5ccccc45)c3C[C@H]2CN1C(=O)c1ccccc1 | 15.8 µM (active) | 
28 | COC(=O)[C@@H]1C[C@H]1[C@@H](NC(=O)Oc1ccc(F)cc1)c1ccccc1 | 3.16 µM (active) | 
29 | CCCC[C@@H]1C[C@H]1C(NC(=O)c1ccccc1)c1ccccc1 (stereo not given in full) | 2.51 µM (active) | 
30 | CC[C@H]1C(=O)OC[C@@H]1Cc1cncn1C |  | -1% (inactive)
31 | CC[C@@H]1OC(=O)[C@@H](C)[C@H](O[C@@H]2C[C@@](C)(OC)[C@@H](O)[C@H](C)O2)[C@H](C)[C@H](O[C@@H]2O[C@@H](C)C[C@@H](N(C)C)[C@H]2O)[C@@](C)(O)C[C@H](C)C(=O)[C@@H](C)[C@H](O)[C@@]1(C)O |  | 25.5% (inactive)
32 | COC(=O)[C@@]1(Cc2ccc(OC)cc2)[C@H]2c3cc(C(=O)N(C)C)[nH]c3C[C@H]2CN1C(=O)c1ccccc1 | 20 µM (active) | 
33 | CCC/C=C(\CCC)C(NS(=O)(=O)c1cccc2cccnc12)c1ccc(C(=O)OC)cc1 (stereo not given) | 6.31 µM (active) | 
34 | COC(=O)[C@@]1(Cc2ccc(F)cc2)[C@H]2c3cc(C(=O)N4CCCC4)n(CCc4ccc(O)c(O)c4)c3C[C@H]2CN1C(=O)c1ccccc1 | 20 µM (active) | 
35 | CC(C)C[C@@H](CC(=O)N[C@H](CC(=O)N[C@@H]1CCNC[C@H]1C(=O)N[C@H](CC(=O)N[C@@H](CCC(=O)O)CC(=O)O)Cc1ccccc1)C(C)C)NC(=O)[C@@H]1CNCC[C@H]1N | 31.6 µM (active) | 
36 | CC(C)[C@@H](CC(=O)N[C@@H]1CCNC[C@H]1C(=O)N[C@H](CC(=O)N[C@@H](CCC(=O)O)CC(=O)O)Cc1c[nH]c2ccccc12)NC(=O)C[C@H](Cc1ccccc1)NC(=O)[C@@H]1CNCC[C@H]1N | 31.6 µM (active) | 
37 | CCCC1(C(=O)OC)C=C2C(=C(C)C(=O)C2C)CN1 (stereo not given) |  | -20.6% (inactive)
38 | CCCC[C@@H]1C[C@H]1C(NC(=O)c1ccco1)c1ccc(C(=O)OC)cc1 (stereo not given in full) | 3.98 µM (active) | 
39 | COC(=O)[C@@]1(Cc2ccccc2)[C@H]2c3cc(C(=O)N4CCCC4)n(Cc4ccc(O)c(OC)c4)c3C[C@H]2CN1C(=O)c1ccccc1 | 25.1 µM (active) | 
40 | C[C@@H](C(=O)Nc1ccc2ccccc2c1)[C@H]1C[C@]1(C)[C@H](NS(=O)(=O)c1ccc2ccccc2c1)c1ccccc1 |  | -17.8% (inactive)
